Experimental data: PubChem BioAssay AID686949 (The Scripps Research Institute Molecular Screening Center, 2013)
In all, about 3,200 compounds went through this assay and about 2,200 (69%) were called active.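 How the source made its calls: active means activation, as change over the incubation, above the mean of all tested compounds plus 3 SD (cut at about 13% in these data); inactive means the rest.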 The set was probably picked from earlier hits. These entries were drawn from the full list.

target: Kallikrein-7 (Homo sapiens) (UniProt P49862); test: proKLK7 zymogen activators, confirmation, biochemical, fluorescence intensity, triplicate (AID 686949); conditions: purified proKLK7, EDANS-DABCYL substrate fluorescence; at 7 µM; hits give high values; scaled: vehicle 0, mature enzyme 100
Sequence (P49862 whole entry, looked up): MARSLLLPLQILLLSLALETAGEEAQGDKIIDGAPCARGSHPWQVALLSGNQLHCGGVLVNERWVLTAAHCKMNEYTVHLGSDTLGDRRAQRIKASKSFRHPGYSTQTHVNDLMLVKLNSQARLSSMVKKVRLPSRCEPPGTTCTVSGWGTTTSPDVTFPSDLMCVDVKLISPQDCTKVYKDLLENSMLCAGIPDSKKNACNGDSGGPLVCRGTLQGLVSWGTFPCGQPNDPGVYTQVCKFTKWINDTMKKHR

Row | SMILES | activation
1 | O=C(Nc1nncs1)c1ccccc1NS(=O)(=O)c1cccs1 | 26.4% (active)
2 | Cc1c(C)c2c(OCC(=O)NCCCO)cc3c(c2oc1=O)CCC(C)(C)O3 | 44.6% (active)
3 | CCOC(=O)c1[nH]c2ccc(OC)cc2c1NC(=O)CCN1CCN(Cc2ccccc2)CC1 | 1.17% (inactive)
4 | COc1cc(/C=C/C(=O)Nc2ccc(OC)c(S(=O)(=O)N3CCOCC3)c2)ccc1OCC#N | 96.2% (active)
5 | Cc1coc2c1c(C)cc1oc(=O)c(CC(=O)NCC(=O)N[C@H](C(=O)O)C(C)C)c(C)c12 | 38.2% (active)
6 | Cc1cc(=O)oc2c3c(cc(OCC(=O)N[C@H](C(=O)O)c4ccccc4)c12)OC(C)(C)CC3 | 34% (active)
7 | CCc1ccc(-c2cc(C(=O)NCc3ccco3)c3ccccc3n2)s1 | 75.3% (active)
8 | COc1ccc(CCNC(=O)Nc2ccc3c(c2)c(=O)n(C)n3C)cc1OC | 24.5% (active)
9 | Cc1cc(N2CCOCC2)nc2ccc(NC(=S)N3CCN(Cc4ccccc4)CC3)cc12 | 9.27% (inactive)
10 | CCN1CCc2c(C#N)c(NCc3ccccc3)nc(NCCO)c2C1 | 31.4% (active)
11 | CCOCCCNC(=O)c1cc2c(=O)n3ccccc3nc2s1 | 74.1% (active)
12 | CCS(=O)(=O)Nc1cc(C(=O)OC)ccc1C(=O)OC | 10% (inactive)
13 | N#Cc1nc(-c2cccc3ccccc23)oc1N | 70.2% (active)
14 | CNc1cncc(-c2ccc(NS(C)(=O)=O)cc2)n1 | 39.7% (active)
15 | CCN(CC)CCCC(C)n1c2nc(=O)[nH]c(=O)c-2nc2cc(Cl)ccc21 (stereo not drawn) | 75.6% (active)
16 | COc1ccc2nc(-c3ccccn3)ccc2c1 | 3.28% (inactive)
17 | CCCn1c(=NC(C)=O)c(C(=O)OCC)cc2c(=O)n3ccccc3nc21 | 33.5% (active)
18 | COc1cc(C(=O)N2C(=O)c3cccc(N)c3C2=O)cc(OC)c1OC | 127% (active)
19 | O=c1oc2c(CN3CCCCC3)c(O)ccc2c2c1CCCCC2 | 74.6% (active)
20 | CCOc1ccccc1C1C(C(=O)OC)=CN(C)C=C1C(=O)OC | -23.5% (inactive)
21 | COC(=O)c1c(C)c(C)nc(N)c1C#N | 71.3% (active)
22 | Cc1cc(C)c(C#N)c(SCC(=O)NN2CC(=O)N(c3ccccc3F)CC2=O)n1 | 52.8% (active)
23 | CCN1CCN(C(=O)Cn2nc(C)n3c(cc4c(OC)cccc43)c2=O)CC1 | 21% (active)
24 | COc1cc(/C=N\NC(=O)c2nonc2N)c(OC)cc1Br | 75.4% (active)
25 | CCCCCn1c(=O)c(C(=O)OCC)c(Cl)c2ccccc21 | -0.17% (inactive)

Row | SMILES | activation
26 | Cc1cc(S(=O)(=O)c2cc3ccc(O)c(C)c3oc2=O)ccc1F | 59.1% (active)
27 | CCN1CCCC1CNC(=O)c1cc2cc(OC)c(OC)cc2[nH]1 (stereo not drawn) | 24.7% (active)
28 | CN1c2ccccc2-c2nc3ccccc3n2C1c1ccco1 (stereo not drawn) | 7.38% (inactive)
29 | Nc1ccccc1-c1nc2ccncc2[nH]1 | 2.63% (inactive)
30 | CC(=O)Nc1ccc(-c2cn3cccnc3n2)cc1 | 74% (active)
31 | COc1cccc(NC(=O)CN(C)C(=O)/C=C/c2cc(OC)ccc2OC)c1 | -101% (inactive)
32 | O=C(OC1CCOC1=O)c1ccc(-c2nc3ccccc3s2)s1 (stereo not drawn) | 17.6% (active)
33 | CN(CCc1ccccn1)S(=O)(=O)c1ccc2c3c(cccc13)C(=O)N2 | 68.2% (active)
34 | CC(=O)Nc1cc2ccc(OC(C)=O)cc2oc1=O | 125% (active)
35 | CC1(C)Oc2ccc3ccc(=O)oc3c2/C(=N/O)C1=O | 89.9% (active)
36 | COCC(=O)Nc1nnc(COc2ccccc2)s1 | -0.07% (inactive)
37 | CC(OC(=O)c1ccccc1NCCO)C(=O)Nc1ccnn1C(C)C (stereo not drawn) | 26.1% (active)
38 | CN(C)CCCn1c(N)c(C#N)c2nc(C#N)c(C#N)nc21 | 38% (active)
39 | O=C(O)c1ccc2c(c1)C(=O)N(c1ccc(/C=C/C(=O)c3ccccc3)cc1)C2=O | 703% (active)
40 | CN(C)CCN1CCN(c2cc(-c3cccc(Cl)c3)nc3ccnn23)CC1 | 0.23% (inactive)
41 | CCOc1c2ccc(C(=O)NCc3ccc4c(c3)OCO4)cc2nn1C | 7.8% (inactive)
42 | CCCCN(C)CCCNC(=O)c1cc(-c2cccs2)nc2ccccc12 | -47.1% (inactive)
43 | COc1ccc(-c2cc(C(=O)n3cnc4ccccc43)c3ccccc3n2)cc1 | 56.7% (active)
44 | CCC1=C(C(=O)OC)C(c2cc(OC)ccc2OC)C(C#N)=C(N)O1 (stereo not drawn) | 32.8% (active)
45 | Cc1oc2nc(SCC(=O)Nc3ccc(S(N)(=O)=O)cc3)nc(NC(=O)c3ccccc3)c2c1C | 5.56% (inactive)
46 | COCc1cc(=O)[nH]c2cc(NC(=O)C(F)(F)F)c(C)cc12 | 239% (active)
47 | CC(C)(C)OC(=O)c1c(N)n(CCCN2CCCC2=O)c2nc3ccccc3nc12 | 69.5% (active)
48 | CCNC(=S)Nc1ccc2c(c1)c(=O)n(C)n2Cc1ccc(Cl)cc1 | -4.46% (inactive)
49 | O=C(O)c1cccnc1Sc1ncnc2sc3c(c12)CCC3 | 17.9% (active)
50 | C[C@@H]1C(c2ccc(F)cc2)=NN(c2ccc(Br)cc2)[C@H]1C(=O)N1CCOC1=O | 27.9% (active)

Row | SMILES | activation
51 | CC(C)Cc1nc(Nc2ccc(S(=O)(=O)N3CCCC3)cc2)c2nnn(Cc3ccccc3)c2n1 | 43.6% (active)
52 | COc1ccc(C2=CC(c3cccc(OC)c3)n3nnnc3N2)cc1 (stereo not drawn) | -12.2% (inactive)
53 | COCCN(CCOC)c1nc(N)c2c(N)nc3c(c2c1C#N)CC(=O)N3Cc1ccc(Cl)cc1 | -29.9% (inactive)
54 | CCC(c1nnnn1Cc1ccco1)N(CCc1ccccc1)Cc1cc2ccc(OC)cc2[nH]c1=O (stereo not drawn) | -0.98% (inactive)
55 | CCCN(CC(=O)NC(=O)NC1CCCCC1)CC(=O)Nc1cc(Cl)ccc1Cl | 1.91% (inactive)
56 | COc1ccc(-c2cn3cccnc3n2)cc1 | 68.6% (active)
57 | CC1CCCN(C(=O)c2cc(-c3ccco3)nc3ccccc23)C1 (stereo not drawn) | 36.6% (active)
58 | Cc1ccc(-c2nn(-c3ccccc3)cc2/C=C/C(=O)Nc2cccc(S(N)(=O)=O)c2)cc1 | 263% (active)
59 | COC(=O)C1=NN(c2ccccc2)C2C(=O)N(c3ccccc3OC)C(=O)C12 (stereo not drawn) | 21.2% (active)
60 | Cc1cc2cc3n(c2nn1)N=C(Cl)CC3 | 33.3% (active)
61 | Cc1nc2ccccc2cc1O | -5.12% (inactive)
62 | Cc1cccn2c(=O)c3cc(C(=O)NCCN4CCOCC4)c(=N)n(Cc4cccnc4)c3nc12 | 17.1% (active)
63 | Cn1cccc1/C=N/NC(=O)CNc1cccc2ccccc12 | 2.27% (inactive)
64 | C/C(=C\c1ccccc1)C1NC(=O)c2c(sc3c2CCCC3)N1 (stereo not drawn) | 22.4% (active)
65 | Cc1nn(-c2ccccc2)c(C)c1NC(=O)COC(=O)c1cc(Cl)ccc1O | 24.2% (active)
66 | Cc1cc(C)c2c(n1)nn1c(-n3ccnc3)cc(C)nc21 | 50.2% (active)
67 | COC(=O)c1cc(N2CCNCC2)nc2ccccc12 | 17.1% (active)
68 | COc1nc(N=C(N)N)nc2c(C)cccc12 | 23.8% (active)
69 | CNC(=O)COC(=O)c1cc(-c2ccc(OC)cc2)nc2ccccc12 | 88.7% (active)
70 | CCOC(=O)C1=C(O)/C(=C/c2ccc(OCC(=O)Nc3ccc(C)cc3)cc2)N=C1C | 2.24% (inactive)
71 | CCCc1cc(=O)oc2c(C)c(O)c(CN3CCCCC3)cc12 | 62.8% (active)
72 | NC(N)=Nc1nc(-c2ccccc2)c2cc(Cl)ccc2n1 | -1.67% (inactive)
73 | Cc1ccsc1-c1cc(C(=O)O)c2c(ccc3ccccc32)n1 | 19.8% (active)
74 | CCOC(=O)NN1C(=O)c2ccccc2NC1c1cccc(O)c1 (stereo not drawn) | 19.6% (active)
75 | Nc1ccc2nn(-c3ccc(Cl)cc3)nc2c1 | 65.8% (active)

Row | SMILES | activation
76 | CC1(C)CC(=O)c2cc(OCC(=O)NCC3CCCO3)ccc2O1 (stereo not drawn) | 48.1% (active)
77 | Cc1cc(C)c2nc3nc(C)cc(C)c3c(N)c2c1 | 69% (active)
78 | N#CC1=C(N)Oc2c(sc3ccccc23)C1c1ccco1 (stereo not drawn) | -25.1% (inactive)
79 | CC(=O)NN1C(=O)c2ccccc2NC1c1ccccc1 (stereo not drawn) | 33.8% (active)
80 | CC(C)=NN1C(=O)c2ccccc2NC1(C)C | 25% (active)
81 | CCCCN(CCCC)CC(O)Cn1c2ccccc2c(=O)c2ccccc21 (stereo not drawn) | 13.8% (active)
82 | COc1cc2c(cc1OC)CC1(CCCCC1)N=C2 | 43.5% (active)
83 | Cc1nc2ccc(N)nc2nc1C | 49.6% (active)
84 | CCOC(OCC)c1ccc(/C=C\c2nccc(N)n2)cc1 | -9.52% (inactive)
85 | CCCCCC(=O)Nc1ccc(-c2cn3cccnc3n2)cc1 | 24.5% (active)
86 | O=C(NCCN1CCOCC1)c1cc(-c2cccs2)nc2ccccc12 | 24.8% (active)
87 | COc1ccc2oc(=O)c(C(=O)N3CCCC3)cc2c1 | 23.8% (active)
88 | Cc1ccc(C2Nc3ccccc3C(=O)N2CCN2CCNC2=O)cc1 (stereo not drawn) | 16.7% (active)
89 | COC(=O)c1cnn2c(C(F)(F)F)cc(-c3ccco3)nc12 | 38.9% (active)
90 | COCC(C)OC(=O)c1c(N)n(CCCN2CCOCC2)c2nc3ccccc3nc12 (stereo not drawn) | 20% (active)
91 | COc1ccc2nc(Nc3nc4cc5c(cc4s3)OCCO5)sc2c1 | -12.6% (inactive)
92 | CC(=O)Nc1nc(C)c(-c2csc(Nc3ccc(S(N)(=O)=O)cc3)n2)s1 | 17.4% (active)
93 | COCCCn1c(-c2cccs2)nc2nc3ccccc3nc21 | 24.1% (active)
94 | Cc1cc2c(nc1C)CCCN2C | 0.32% (inactive)
95 | O=C(/C=C/c1ccc2c(c1)OCCO2)c1ccc(O)cc1 | 3.2% (inactive)
96 | COc1cccc2sc3cc(NCC[C@@H]4CCCN4C)ccc3c(=O)c12 | 46.9% (active)
97 | CCc1nc(Nc2ccc(NC(C)=O)cc2)c2oc3ccccc3c2n1 | 69.9% (active)
98 | CC(=O)Oc1ccc2c(C)c(CC(C)O)c(=O)oc2c1 (stereo not drawn) | 72.5% (active)
